Assay results: PubChem BioAssay (NCI)
This is part of a sample that, as a whole, favours compounds with a hit. Of some 83,000 tested, about 20% had one in any assay.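 In brief: 96-well plates, 48 h treatment, single concentration, percent growth endpoint.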 Unmarked numbers belong to inactive results. The source made the active and inactive calls.

system: OVCAR-8 ovarian; assay: NCI-60 one-dose screen, 48 h (100 = growth as untreated, 0 = no growth, -100 = all killed); conditions: 10 µM unless noted
Experimental: Growth inhibition of the OVCAR-8 human tumor cell line is measured as a screen for anti-cancer activity. Cells are grown in 96 well plates and exposed to the test compound for 48 hours. Compounds are tested at a single concentration, which is 10^-5 M for most compounds. The reported endpoint is percent growth (GI% or GIPRCNT), where numbers from 0 - 100% represent growth inhibition, and numbers from -100% - 0 represent cell death. For example, a value of 40 represents 60% growth inhibition. A value of 0 means no net growth occurred over the course of the experiment. A value of -40 indicates 40% of cells at the beginning of the experiment died by the end of the experiment. A value of -100 means all cells are dead at the end of the experiment.
NCI-60 Human Tumor Cell Lines Screen was performed using the standard one-dose NCI protocol, which is described in more detail at https://dtp.cancer.gov/discovery_development/nci-60/default.htm.
Compounds with GIPRCNT values below 10 were considered active. Activity score was based on GIPRCNT using the following formula: […]
Score is 0 for GIPRCNT values of 100 or above, 50 for GIPRCNT values of 0, and 100 for GIPRCNT values of -100.

Compound	growth
COc1ccccc1/C=C/C1=C(C)CCC(c2ccccc2OC)C1C (stereo not given)	19.7%
COc1cc(CNC(=O)CCCC/C=C/C(C)C)ccc1OCc1cn(-c2cccc([N+](=O)[O-])c2)nn1	76.9%
C=C1C(=O)O[C@H]2[C@H]1CC/C(CNC(=O)/C=C/c1cc(OC)c(OC)c(OC)c1)=C\CC[C@@]1(C)O[C@@H]21	5.04% (active)
CC1=NN(c2cccc(Cl)c2)C(=O)/C1=C\C=C\c1ccccc1	0.373% (active)
O=C(O)/C=C\C(=O)Nc1ccc2c(c1)Cc1cc(F)ccc1-2	105%
c1ccc(-c2nc(N3CCNCC3)c3oc(-c4ccccc4)nc3n2)cc1	-25.1% (active)
O=C(/C=C/c1cccc([N+](=O)[O-])c1)c1ccc(Nc2nc(Nc3ccc(F)cc3)nc(Nc3ccc(Cl)cc3)n2)cc1	86.3%
Oc1cccc2c1NCCC2	19.9%
Cc1c(Cl)cccc1NC(=O)c1sc2nc3c(cc2c1N)CCCC3	46.1%
N=C(N)c1ccc(-c2ccc(-c3ccc(Cl)cc3Cl)s2)nc1	36.2%
COc1ccc(-c2ccc(-c3ccc(C(=N)N)o3)o2)cc1	28.9%
CC(C)C(=O)Nc1ncc(C(=O)NCCN(Cc2ccccc2)C(=O)c2ccc(S(=O)(=O)Nc3ccccc3)cc2)s1	102%
COc1ccc(Cn2cc(C(=O)N=Nc3c(O)[nH]c4ccc(Br)cc34)nn2)cc1	99.2%
CCOC(=O)C#Cc1c(CC(=O)OCC)nnn1[C@H]1O[C@@H](CO)[C@@H]2OC(C)(C)O[C@@H]21	94.6%
CC(=O)/C(Br)=C/c1ccc(Br)o1	79%
C#C[C@]1(O)CC[C@H]2[C@@H]3CC=C4c5sc(-c6ccccc6)nc5CC[C@]4(C)[C@H]3CC[C@@]21C	101%
CC1=NC(=S)NC(c2ccccc2)/C1=C1/CC(c2ccccc2O)NN1 (stereo not given)	96.6%
CCCCCCC/C=N/NC(=O)c1ccc(-n2cc(-c3ccccc3)nn2)cc1	95.6%
CC(C)=CC(=O)C1C(=O)c2ccccc2C1=O	97.8%
CNc1nc2ncc(-c3c(C)noc3C)cc2n1Cc1ccccc1	55.9%

Compound	growth
CC(CN)[C@@H]1CC[C@]2(CO)CC[C@]3(C)[C@H](CC[C@@H]4[C@@]5(C)CCC(NCCO)C(C)(C)[C@@H]5CC[C@]43C)[C@@H]12 (stereo not given in full)	75.8%
Nc1ncc(-c2ccc3ncnc(N4CCc5cc(F)c(Cl)cc54)c3c2)cc1C(F)(F)F	33.1%
O=C(OCC(O)(CO)C(=O)NC12CC3CC(CC(C3)C1)C2)c1ccc(Cl)cc1 (stereo not given)	92.2%
N/C(=N\c1nc2ccccc2s1)NC(=O)Nc1ccccc1	41%
COc1ccc(-c2cc(-c3ccc(N(C)C)cc3)nc(NC(=O)c3cccnc3)n2)cc1	99.3%
N#C/C(=N\Nc1ccccc1)C(=O)Nc1cc(-c2ccccc2)nn1-c1ccccc1	40.6%
COc1ccc(-c2cc(-c3ccc(Nc4nc(Nc5ccc(Cl)cc5)nc(Nc5ccc(Cl)cc5)n4)cc3)no2)cc1	85.7%
CCOC(=O)C1=C(C)N(C)C(=O)N(C)C1c1ccccc1 (stereo not given)	104%
COc1ccc(NC(=O)c2ccc(NC3=C(c4ccc(Cl)cc4)C(=O)NC3=O)cc2)cc1	84.8%
CCOC(=O)c1c(C)n2c(=O)cc(C)c3c(OC(C)=O)c(OC(C)=O)cc1c32	62.2%
O=C(O)COc1ccc(F)cc1	102%
COc1cc2cc(Oc3ccc(NC(=O)Nc4ccc(F)c(C(F)(F)F)c4)cc3)c(C)nc2cc1OCCN1CCCCC1	-55.5% (active)
Nc1nc(=O)n([C@H]2CC=C(CO)O2)cc1F	99.7%
Cc1ccccc1NC(=O)c1sc2nc3c(cc2c1N)CCCC3	29.7%
CCOC(=O)c1cc(C(=O)c2cc(OC)cc(OC)c2)n2ccccc12	42.2%
O=c1n(C2OC(CO)C(O)C2O)ccc2nccn12 (stereo not given)	92%
O=C(OCC(O)C(=O)NC12CC3CC(CC(C3)C1)C2)c1cccc(Br)c1 (stereo not given)	95.9%
CN1CCN(Cc2ccc(NC(=O)c3cncc(C#Cc4c(N)ncc5c(F)cccc45)c3)cc2C(F)(F)F)CC1	-72.8% (active)
CC(=O)O[C@H]1C[C@@]2(C)[C@@H](C[C@@H](O)[C@H]3[C@@]4(C)CC[C@H](N5CCCC5)[C@@H](C)[C@@H]4CC[C@@]32C)/C1=C(\CCC=C(C)C)C(=O)O	102%
Clc1ccc(C2=Nn3c(nnc3-c3cc(Cl)cc(Cl)c3Cl)SC2)cc1	71.8%
